Measured values taken from PubChem BioAssay (NCATS).
Inconclusive results are not listed. Active and inactive are the calls of the source. The call rests on the fitted dose curve; in most records, active means well fitted cell-killing curve with a large enough effect; inconclusive means small, poorly fitted or top-dose-only effect, or effect the other way; inactive means flat fitted curve, though single readings scatter. Where a SMILES comes first, the peptide text is derived from it. The star is where a group is joined. PhAc = O=C(Cc1ccccc1)*

How the values were obtained:
Test in all cases: Primary qHTS to identify gynecologic anti-cancer compounds using libraries of approved drugs and bioactive compounds (AID 1345084); further: nearly all actives have a fitted effect of over 55% in size
C33A = conditions: Gynecologic cancer cell panel viability, ATPlite luminescence, 48 h; series mostly up to 57.5 µM
How it was run: (§1)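 48 h compound exposure at 37 C, 5% CO2; five-point qHTS. ATPlite luminescence readout of cell ATP.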

CAOV3 = conditions: Gynecologic cancer cell panel viability, ATPlite luminescence, 48 h; series mostly up to 57.5 µM
How it was run: as §1

CASKI = conditions: Gynecologic cancer cell panel viability, ATPlite luminescence, 48 h; series mostly up to 57.5 µM
How it was run: as §1

Es-2 = conditions: Gynecologic cancer cell panel viability, ATPlite luminescence, 48 h; series mostly up to 57.5 µM
How it was run: as §1

HeLa = conditions: Gynecologic cancer cell panel viability, ATPlite luminescence, 48 h; series mostly up to 57.5 µM
How it was run: as §1

Hek293T = conditions: Gynecologic cancer cell panel viability, ATPlite luminescence, 48 h, control line for the selectivity index; series mostly up to 57.5 µM
How it was run: as §1

JEG-3 = conditions: Gynecologic cancer cell panel viability, ATPlite luminescence, 48 h; series mostly up to 57.5 µM
How it was run: as §1

OV90 = conditions: Gynecologic cancer cell panel viability, ATPlite luminescence, 48 h; series mostly up to 57.5 µM
How it was run: as §1

PA-1 = conditions: Gynecologic cancer cell panel viability, ATPlite luminescence, 48 h; series mostly up to 57.5 µM
How it was run: as §1

SKOV3 = conditions: Gynecologic cancer cell panel viability, ATPlite luminescence, 48 h; series mostly up to 57.5 µM
How it was run: as §1

Tov-21-G = conditions: Gynecologic cancer cell panel viability, ATPlite luminescence, 48 h; series mostly up to 57.5 µM
How it was run: as §1

Tov112D = conditions: Gynecologic cancer cell panel viability, ATPlite luminescence, 48 h; series mostly up to 57.5 µM
How it was run: as §1
On the % scale 0 is the no-effect control and ±100 the full control effect.

COC(O)(CC(C)C)C1Oc2cc(C)[nH]c(=O)c2O1 (stereo unspecified)
inactive: Potency (C33A) | Potency (CAOV3) | outcome (CASKI) | Potency (Es-2) | Potency (HeLa) | Potency (Hek293T) | Potency (JEG-3) | Potency (OV90) | Potency (PA-1) | Potency (SKOV3) | Potency (Tov-21-G) | Potency (Tov112D)

C=C1CCC2(C(=O)OC3OC(CO)C(O)C(O)C3O)CCC3(C)C(=CCC4C5(C)CCC(OC6OC(CO)C(OC7OC(C)C(O)C(O)C7O)C(OC7OCC(O)C(O)C7O)C6O)C(C)(C)C5CCC43C)C2C1 (stereo unspecified)
inactive: activity change, negative = cytotoxicity (C33A) 5.83% [at 11.6 µM] | activity change, negative = cytotoxicity (CAOV3) 1.68% [at 11.6 µM] | activity change, negative = cytotoxicity (CASKI) -6.54% [at 11.6 µM] | activity change, negative = cytotoxicity (Es-2) -3.02% [at 11.6 µM] | activity change, negative = cytotoxicity (HeLa) 11.1% [at 11.6 µM] | activity change, negative = cytotoxicity (Hek293T) 6.11% [at 11.6 µM] | activity change, negative = cytotoxicity (JEG-3) 12.2% [at 11.6 µM] | activity change, negative = cytotoxicity (OV90) 9.22% [at 11.6 µM] | activity change, negative = cytotoxicity (PA-1) 18.7% [at 11.6 µM] | activity change, negative = cytotoxicity (SKOV3) 24.5% [at 11.6 µM] | activity change, negative = cytotoxicity (Tov-21-G) 0.21% [at 11.6 µM] | activity change, negative = cytotoxicity (Tov112D) 9.24% [at 11.6 µM]

CCCC(=O)Nc1cccc(NC(=O)c2ccccc2Br)c1
inactive: Potency (C33A) | Potency (CAOV3) | outcome (CASKI) | Potency (Es-2) | Potency (HeLa) | Potency (Hek293T) | Potency (JEG-3) | Potency (OV90) | Potency (PA-1) | Potency (SKOV3) | Potency (Tov-21-G) | Potency (Tov112D)

CC1CC(=O)[C@]2(O)C(C(=O)OCCc3ccc(O)c(O)c3)=CO[C@@H](O[C@@H]3O[C@H](CO)[C@@H](O)[C@H](O)[C@H]3O)[C@H]12 (stereo partly specified)
inactive: Potency (C33A) | Potency (CAOV3) | outcome (CASKI) | Potency (Es-2) | Potency (HeLa) | Potency (Hek293T) | Potency (JEG-3) | Potency (OV90) | Potency (PA-1) | Potency (SKOV3) | Potency (Tov-21-G) | Potency (Tov112D)

CC(=O)OCC1OC(OC2COC(OC3COC(OC4C(OC5C(CO)OC(OC6CCC7(C)C(CCC8(C)C7CC=C7C9CC(C)(C)CCC9(C(=O)OC9OC(CO)C(O)C(O)C9OC9OCC(OC%10OCC(O)(CO)C%10O)C(O)C9O)C(O)CC78C)C6(C)C)C(O)C5O)OCC(O)C4O)C(O)C3O)C(O)C2O)C(OC(=O)/C=C/c2ccccc2)C(O)C1OC(C)=O (stereo unspecified)
inactive: activity change, negative = cytotoxicity (C33A) 6.07% [at 6.55 µM] | activity change, negative = cytotoxicity (CAOV3) -0.975% [at 6.55 µM] | activity change, negative = cytotoxicity (CASKI) 5.64% [at 6.55 µM] | activity change, negative = cytotoxicity (Es-2) -4.41% [at 6.55 µM] | activity change, negative = cytotoxicity (HeLa) 6.46% [at 6.55 µM] | activity change, negative = cytotoxicity (Hek293T) 3.2% [at 6.55 µM] | activity change, negative = cytotoxicity (JEG-3) -2.72% [at 6.55 µM] | activity change, negative = cytotoxicity (OV90) -0.455% [at 6.55 µM] | activity change, negative = cytotoxicity (PA-1) -23.4% [at 6.55 µM] | activity change, negative = cytotoxicity (SKOV3) 14.7% [at 6.55 µM] | activity change, negative = cytotoxicity (Tov-21-G) -3.47% [at 6.55 µM] | activity change, negative = cytotoxicity (Tov112D) 9.27% [at 6.55 µM]

C=C1CC[C@@H]2[C@@](C)(CO[C@@H]3O[C@H](CO)[C@@H](O)[C@H](O)[C@H]3O)[C@H](O)CC[C@@]2(C)[C@@H]1CC/C(C)=C/CO[C@@H]1O[C@H](CO)[C@@H](O)[C@H](O)[C@H]1O
inactive: Potency (C33A) | Potency (CAOV3) | outcome (CASKI) | Potency (Es-2) | Potency (HeLa) | Potency (Hek293T) | Potency (JEG-3) | Potency (OV90) | Potency (PA-1) | Potency (SKOV3) | Potency (Tov-21-G) | Potency (Tov112D)

O=C(OCC(O)CO[C@@H]1O[C@H](C(=O)O)[C@@H](O)[C@H](O)[C@H]1O)c1ccccc1 (stereo partly specified)
inactive: Potency (C33A) | Potency (CAOV3) | outcome (CASKI) | Potency (Es-2) | Potency (HeLa) | Potency (Hek293T) | Potency (JEG-3) | Potency (OV90) | Potency (PA-1) | Potency (SKOV3) | Potency (Tov-21-G) | Potency (Tov112D)

C=CC(C)(O)CC/C=C(\C)COC1O[C@H](CO)[C@@H](O)[C@H](O)[C@H]1O (stereo partly specified)
inactive: Potency (C33A) | Potency (CAOV3) | outcome (CASKI) | Potency (Es-2) | Potency (HeLa) | Potency (Hek293T) | Potency (JEG-3) | Potency (OV90) | Potency (PA-1) | Potency (SKOV3) | Potency (Tov-21-G) | Potency (Tov112D)

Cc1oc(S(=O)(=O)N2CCCCC2)cc1NC(=O)Nc1ccccc1
inactive: Potency (C33A) | Potency (CAOV3) | outcome (CASKI) | Potency (Es-2) | Potency (HeLa) | Potency (Hek293T) | Potency (JEG-3) | Potency (OV90) | Potency (PA-1) | Potency (SKOV3) | Potency (Tov-21-G) | Potency (Tov112D)

COc1cncc(C#Cc2ccccn2)c1
inactive: Potency (C33A) | Potency (CAOV3) | outcome (CASKI) | Potency (Es-2) | Potency (HeLa) | Potency (Hek293T) | Potency (JEG-3) | Potency (OV90) | Potency (PA-1) | Potency (SKOV3) | Potency (Tov-21-G) | Potency (Tov112D)

O=C(OCC1OC(Oc2ccc(O)cc2COC(=O)C2(O)C(O)CCC(=O)C2OC(=O)C2C=CCC2)C(OC(=O)C2C=CCC2)C(O)C1O)C1C=CCC1 (stereo unspecified)
inactive: Potency (C33A) | Potency (CAOV3) | outcome (CASKI) | Potency (Es-2) | Potency (HeLa) | Potency (Hek293T) | Potency (JEG-3) | Potency (OV90) | Potency (PA-1) | Potency (SKOV3) | Potency (Tov-21-G) | Potency (Tov112D)

CC1CC(=O)C2=C(O1)OC1(C)CCC3C(C)(C)C4OC4C(=O)C3(C)C1C2 (stereo unspecified)
inactive: Potency (C33A) | Potency (CAOV3) | outcome (CASKI) | Potency (Es-2) | Potency (HeLa) | Potency (Hek293T) | Potency (JEG-3) | Potency (OV90) | Potency (PA-1) | Potency (SKOV3) | Potency (Tov-21-G) | Potency (Tov112D)

CCOC(=O)CNC(=O)[C@@H]1CCCN1C(=O)Cc1ccccc1 (PhAc-Pro-Gly-OEt)
inactive: Potency (C33A) | Potency (CAOV3) | outcome (CASKI) | Potency (Es-2) | Potency (HeLa) | Potency (Hek293T) | Potency (JEG-3) | Potency (OV90) | Potency (PA-1) | Potency (SKOV3) | Potency (Tov-21-G) | Potency (Tov112D)
